# Values without a mark were called inactive.
# Key:
# Test in all cases: log2 ratio of Biotin-Ahx-Ub-VS probe labelling (fragment/DMSO); higher = less target engagement (more negative = stronger competition), active = hit call of the paper (q ≤ 0.05, log2 ratio ≤ -1)
# Details in all cases: compound concentration: 200 uM; treatment time: 3 h
# OTUD6B = molecular target: T1, OTUD6B (UniProt Q8N6M0)
# T1 sequence (whole entry): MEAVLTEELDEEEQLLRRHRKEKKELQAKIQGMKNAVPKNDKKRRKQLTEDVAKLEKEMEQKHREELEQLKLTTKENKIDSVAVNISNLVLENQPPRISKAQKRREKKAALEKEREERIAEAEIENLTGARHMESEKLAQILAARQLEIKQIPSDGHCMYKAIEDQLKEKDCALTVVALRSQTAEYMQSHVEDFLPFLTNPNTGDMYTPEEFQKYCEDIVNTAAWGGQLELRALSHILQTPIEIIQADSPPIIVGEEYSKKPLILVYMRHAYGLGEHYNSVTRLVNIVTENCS
# Method in brief: (§1)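 Each value is an average log2 ratio of fragment to vehicle, tested by unpaired t-test. The underlying Spectronaut label-free quantities were global-median-normalised, and only proteins with ≥2 unique peptides were included. Triplicate HEK293T lysate samples (495 µg) were exposed to fragment at 200 µM or vehicle for 3 h, then to Biotin-Ahx-Ub-VS at 0.5 µM final for 1 h, before NeutrAvidin enrichment of labelled DUBs, LysC and trypsin digestion, and diaPASEF LC-MS/MS.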
# OTUD7B = molecular target: T2, OTUD7B (UniProt Q6GQQ9)
# T2 sequence (whole entry): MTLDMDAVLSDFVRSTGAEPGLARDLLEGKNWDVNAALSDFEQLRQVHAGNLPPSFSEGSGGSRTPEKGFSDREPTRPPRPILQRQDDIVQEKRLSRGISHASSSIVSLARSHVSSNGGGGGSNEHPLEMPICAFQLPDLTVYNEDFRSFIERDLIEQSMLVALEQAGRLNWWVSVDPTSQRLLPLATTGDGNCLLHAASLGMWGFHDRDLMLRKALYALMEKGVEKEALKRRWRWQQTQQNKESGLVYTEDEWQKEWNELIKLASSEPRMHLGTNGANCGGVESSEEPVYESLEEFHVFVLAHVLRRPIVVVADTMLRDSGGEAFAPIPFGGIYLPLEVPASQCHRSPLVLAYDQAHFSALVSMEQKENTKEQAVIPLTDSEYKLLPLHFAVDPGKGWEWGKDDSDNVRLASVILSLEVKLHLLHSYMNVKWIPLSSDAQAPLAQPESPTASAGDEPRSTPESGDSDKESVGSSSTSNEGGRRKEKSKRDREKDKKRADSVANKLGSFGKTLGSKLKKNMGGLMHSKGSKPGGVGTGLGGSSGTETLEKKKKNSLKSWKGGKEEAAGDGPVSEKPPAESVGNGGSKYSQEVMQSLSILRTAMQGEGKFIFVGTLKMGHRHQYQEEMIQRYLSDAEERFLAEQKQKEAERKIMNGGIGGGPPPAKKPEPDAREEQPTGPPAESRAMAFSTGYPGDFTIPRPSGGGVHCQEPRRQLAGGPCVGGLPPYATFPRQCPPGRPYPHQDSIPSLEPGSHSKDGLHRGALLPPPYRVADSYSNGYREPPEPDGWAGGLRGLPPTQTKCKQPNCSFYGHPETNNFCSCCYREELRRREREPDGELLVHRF
# Method in brief: as §1
# PRPF8 = PRPF8 (UniProt Q6P2Q9)
# Method in brief: as §1
# PSMD7 = molecular target: T3, PSMD7 (UniProt P51665)
# T3 sequence (whole entry): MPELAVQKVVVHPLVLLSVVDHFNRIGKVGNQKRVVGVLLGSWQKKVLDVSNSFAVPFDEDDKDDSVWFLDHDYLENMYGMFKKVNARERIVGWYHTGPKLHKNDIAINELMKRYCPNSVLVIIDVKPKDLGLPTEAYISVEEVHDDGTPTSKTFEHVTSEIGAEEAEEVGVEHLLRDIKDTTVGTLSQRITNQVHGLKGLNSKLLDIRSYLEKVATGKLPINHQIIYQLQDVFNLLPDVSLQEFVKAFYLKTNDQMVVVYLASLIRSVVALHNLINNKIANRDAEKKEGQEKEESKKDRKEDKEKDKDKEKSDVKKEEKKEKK
# Method in brief: as §1
# UCHL1 = UCHL1 (UniProt P09936)
# Chain of UCHL1 (P09936 whole entry, looked up): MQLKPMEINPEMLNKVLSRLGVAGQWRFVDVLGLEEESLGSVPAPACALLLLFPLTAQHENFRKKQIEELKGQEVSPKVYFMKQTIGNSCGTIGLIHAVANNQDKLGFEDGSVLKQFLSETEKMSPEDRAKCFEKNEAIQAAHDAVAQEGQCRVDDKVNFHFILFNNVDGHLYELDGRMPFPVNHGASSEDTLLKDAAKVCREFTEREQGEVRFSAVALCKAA
# Method in brief: as §1
# UCHL3 = molecular target: T4, UCHL3 (UniProt P15374)
# T4 sequence (whole entry): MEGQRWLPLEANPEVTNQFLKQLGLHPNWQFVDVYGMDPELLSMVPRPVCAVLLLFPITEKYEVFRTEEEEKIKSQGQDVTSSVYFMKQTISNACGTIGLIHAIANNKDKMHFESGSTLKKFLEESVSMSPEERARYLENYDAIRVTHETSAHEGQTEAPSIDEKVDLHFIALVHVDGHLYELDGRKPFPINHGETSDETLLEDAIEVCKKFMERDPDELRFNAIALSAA
# Method in brief: as §1
# UCHL5 = molecular target: T5, UCHL5 (UniProt Q9Y5K5)
# T5 sequence (whole entry): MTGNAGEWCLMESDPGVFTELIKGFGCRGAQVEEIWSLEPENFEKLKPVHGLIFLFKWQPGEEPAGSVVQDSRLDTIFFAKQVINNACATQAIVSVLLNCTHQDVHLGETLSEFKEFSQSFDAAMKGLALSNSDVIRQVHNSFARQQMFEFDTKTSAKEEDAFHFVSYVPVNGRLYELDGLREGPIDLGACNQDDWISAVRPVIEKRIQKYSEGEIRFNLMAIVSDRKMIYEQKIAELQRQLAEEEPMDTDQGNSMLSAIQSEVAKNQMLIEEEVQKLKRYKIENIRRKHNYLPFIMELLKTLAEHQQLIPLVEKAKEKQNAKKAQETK
# Method in brief: as §1
# USP10 = USP10 (UniProt Q14694)
# Chain of USP10 (Q14694 whole entry): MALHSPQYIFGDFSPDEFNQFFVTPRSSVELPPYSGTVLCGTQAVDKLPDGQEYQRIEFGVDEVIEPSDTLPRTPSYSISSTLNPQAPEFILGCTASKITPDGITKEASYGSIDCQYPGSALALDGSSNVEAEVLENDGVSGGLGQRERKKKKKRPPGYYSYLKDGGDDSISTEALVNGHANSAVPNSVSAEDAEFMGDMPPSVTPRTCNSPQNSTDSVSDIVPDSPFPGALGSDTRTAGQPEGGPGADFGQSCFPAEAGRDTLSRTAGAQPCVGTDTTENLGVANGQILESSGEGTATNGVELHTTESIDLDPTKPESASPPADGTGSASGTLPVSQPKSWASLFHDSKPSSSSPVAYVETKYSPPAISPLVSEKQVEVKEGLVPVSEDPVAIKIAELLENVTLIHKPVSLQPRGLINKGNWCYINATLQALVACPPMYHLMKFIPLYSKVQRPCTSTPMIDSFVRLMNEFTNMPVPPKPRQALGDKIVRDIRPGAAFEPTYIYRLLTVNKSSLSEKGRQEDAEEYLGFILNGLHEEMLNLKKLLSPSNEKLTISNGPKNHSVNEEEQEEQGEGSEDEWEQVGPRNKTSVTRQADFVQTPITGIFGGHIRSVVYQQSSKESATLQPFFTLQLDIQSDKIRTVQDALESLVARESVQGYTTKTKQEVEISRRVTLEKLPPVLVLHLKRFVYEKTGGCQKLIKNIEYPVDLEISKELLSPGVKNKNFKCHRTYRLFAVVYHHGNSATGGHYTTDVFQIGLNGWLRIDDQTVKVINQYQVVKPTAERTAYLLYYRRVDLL
# Method in brief: as §1
# USP15 = molecular target: T6, USP15 (UniProt Q9Y4E8)
# T6 sequence (whole entry): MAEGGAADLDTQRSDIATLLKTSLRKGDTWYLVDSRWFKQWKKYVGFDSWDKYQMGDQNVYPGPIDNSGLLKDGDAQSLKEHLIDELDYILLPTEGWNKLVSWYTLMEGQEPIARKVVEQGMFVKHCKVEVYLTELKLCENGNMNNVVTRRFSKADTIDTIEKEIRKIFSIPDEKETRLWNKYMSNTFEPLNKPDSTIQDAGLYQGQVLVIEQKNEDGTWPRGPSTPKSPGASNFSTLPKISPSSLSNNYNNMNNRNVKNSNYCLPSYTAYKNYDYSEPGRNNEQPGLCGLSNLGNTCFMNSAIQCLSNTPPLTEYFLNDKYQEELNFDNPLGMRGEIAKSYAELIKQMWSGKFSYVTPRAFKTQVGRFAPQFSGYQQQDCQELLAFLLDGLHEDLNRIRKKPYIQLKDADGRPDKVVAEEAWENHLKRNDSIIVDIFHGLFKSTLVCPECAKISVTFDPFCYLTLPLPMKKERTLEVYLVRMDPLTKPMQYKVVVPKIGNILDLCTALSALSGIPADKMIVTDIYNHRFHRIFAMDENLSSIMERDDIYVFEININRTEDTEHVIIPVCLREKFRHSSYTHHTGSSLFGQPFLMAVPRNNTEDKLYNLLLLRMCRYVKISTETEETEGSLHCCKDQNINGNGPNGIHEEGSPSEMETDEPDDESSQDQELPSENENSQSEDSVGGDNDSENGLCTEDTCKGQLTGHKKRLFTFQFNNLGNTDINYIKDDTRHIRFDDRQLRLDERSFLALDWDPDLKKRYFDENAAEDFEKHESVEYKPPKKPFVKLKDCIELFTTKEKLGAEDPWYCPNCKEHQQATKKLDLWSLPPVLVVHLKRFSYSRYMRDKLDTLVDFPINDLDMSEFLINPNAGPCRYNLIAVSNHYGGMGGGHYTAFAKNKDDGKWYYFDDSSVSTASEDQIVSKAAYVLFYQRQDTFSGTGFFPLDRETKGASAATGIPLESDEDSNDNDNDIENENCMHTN
# Method in brief: as §1
# USP16 = USP16 (UniProt Q9Y5T5)
# Chain of USP16 (Q9Y5T5 whole entry, looked up): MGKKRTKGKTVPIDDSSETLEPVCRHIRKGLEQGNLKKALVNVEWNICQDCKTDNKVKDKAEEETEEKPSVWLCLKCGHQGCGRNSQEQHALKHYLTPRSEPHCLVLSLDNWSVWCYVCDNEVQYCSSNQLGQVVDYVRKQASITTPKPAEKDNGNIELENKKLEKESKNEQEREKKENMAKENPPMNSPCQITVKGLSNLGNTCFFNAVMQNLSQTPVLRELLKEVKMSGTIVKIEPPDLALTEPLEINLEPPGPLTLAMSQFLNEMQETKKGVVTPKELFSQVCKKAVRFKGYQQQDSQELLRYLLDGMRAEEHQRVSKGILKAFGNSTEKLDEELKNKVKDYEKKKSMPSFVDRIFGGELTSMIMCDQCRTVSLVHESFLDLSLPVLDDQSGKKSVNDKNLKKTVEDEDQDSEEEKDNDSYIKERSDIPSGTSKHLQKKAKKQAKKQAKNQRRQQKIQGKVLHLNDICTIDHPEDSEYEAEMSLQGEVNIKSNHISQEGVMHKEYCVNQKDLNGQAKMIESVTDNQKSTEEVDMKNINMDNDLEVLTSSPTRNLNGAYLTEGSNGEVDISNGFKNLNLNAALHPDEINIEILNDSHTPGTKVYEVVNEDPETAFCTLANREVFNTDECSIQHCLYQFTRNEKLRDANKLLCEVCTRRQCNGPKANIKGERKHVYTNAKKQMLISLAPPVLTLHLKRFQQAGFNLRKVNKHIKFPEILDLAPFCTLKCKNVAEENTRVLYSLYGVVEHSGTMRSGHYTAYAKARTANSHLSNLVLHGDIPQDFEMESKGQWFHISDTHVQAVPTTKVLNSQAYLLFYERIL
# Method in brief: as §1
structure (smiles),measurement,setting,value
O=C(CCl)NCCc1ccc(F)cc1,log2 ratio of Biotin-Ahx-Ub-VS probe labelling,OTUD6B,0.0481
same,log2 ratio of Biotin-Ahx-Ub-VS probe labelling,OTUD7B,-0.435
same,log2 ratio of Biotin-Ahx-Ub-VS probe labelling,PRPF8,-0.0623
same,log2 ratio of Biotin-Ahx-Ub-VS probe labelling,PSMD7,0.0236
same,log2 ratio of Biotin-Ahx-Ub-VS probe labelling,UCHL1,-1.09 (active)
same,log2 ratio of Biotin-Ahx-Ub-VS probe labelling,UCHL3,0.132
same,log2 ratio of Biotin-Ahx-Ub-VS probe labelling,UCHL5,-0.0307
same,log2 ratio of Biotin-Ahx-Ub-VS probe labelling,USP10,-0.0913
same,log2 ratio of Biotin-Ahx-Ub-VS probe labelling,USP15,-0.0724
same,log2 ratio of Biotin-Ahx-Ub-VS probe labelling,USP16,0.107

# Reference: the supplement of paper PMC11732987, “Enantioselective OTUD7B fragment discovery through chemoproteomics screening and high-throughput optimisation” (Communications Chemistry, 2025)
